The structures appear in SMILES notation. The whole screen tested about 64,000 compounds, of which about 1,900 (3%) were called active. For the sample, actives were picked, then their nearest neighbours and some compounds at random. A number with no mark means an inactive call.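 How the source made its calls: active means fluorescence rise, raw or as B-score row- and column-corrected plate score, outside the 99.7% band of its plate's samples, either direction; inactive means the rest.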

For the assay, the system named is Muscarinic acetylcholine receptor M1. Briefly: direct activation of M1 receptor calcium signal – CHO-M1 cells, Fluo-4 calcium, agonist mode, primary screen (AID 626). The settings on record: Fluo-4 calcium fluorescence, at 10 µM, active compounds read high.
For `Cc1ccc(C(=O)Nc2ccccc2C(=O)NC2CCCCC2)cc1S(=O)(=O)N1CCOCC1`, the B-score is -0.515.
Under `CCOc1ccc(S(=O)(=O)N(CC(=O)O)c2ccccc2)cc1` stands 0.254.
Under `O=C(Nc1ccccc1)c1cccnc1Nc1ccccc1` stands 1.29; under `O=C(NCc1cn2ccsc2n1)Nc1cccc(Cl)c1`, -0.0716.
With `O=C(NCCC1=CCCCC1)C1CCN(Cc2cnn(-c3ccccc3)c2-n2cccc2)CC1`, the B-score was 3.61 (active).
Consider `COc1ccc(OC)c(S(=O)(=O)N(C)CC(=O)N2CCN(c3ccccc3)CC2)c1`, for which the B-score was 0.148.
Regarding `COc1ccc2[nH]c(=O)c(CN(CC3CCCO3)C(=O)Nc3ccccc3)cc2c1` (configuration not stated), the B-score is 2.9 (active).
On to `COc1ccc(-c2ccc(-c3noc(-c4ccncc4)n3)c(OC)n2)cc1`, for which the B-score is -0.565.
With `CCOC(=O)[C@H]1CCC[C@@H](NS(=O)(=O)c2ccc(NC(C)=O)cc2)C1`, the B-score was -0.507.
Take `CCC(C(=O)NC1CCCC1)N(C(=O)c1snc(C(N)=O)c1N)c1ccc2c(c1)OCCO2` (configuration not stated): the B-score is -0.647.
For the molecule `CC12C(=O)N(n3cnnc3)C(=O)C1C1C=CC2C1` (configuration not stated), the B-score is 0.0714.
As to `O=C(NCc1ccccn1)c1cc2ccccc2oc1=O`, the B-score was -0.243.
As to `CCOCCCNC(=O)Cc1cc(=O)[nH]c(=O)[nH]1`, the B-score was -0.622.
On to `CCOc1ccc(N2C(=O)CC(N(O)c3ccccc3)C2=O)cc1` (configuration not stated), for which the B-score is 0.335.
As for `CCn1c(Cc2ccccc2)nnc1SCc1nc2ccccc2c(=O)[nH]1`, the B-score was 0.17.
Consider `Cc1nc(CNS(=O)(=O)c2cccnc2)cs1`, for which the B-score was 0.163.
As for `O=C(CN1C(=O)COc2ccccc21)Nc1ccc(F)cc1`, the B-score is 0.887.
Take `COc1cccc(-n2cc3c(c2-c2ccccc2)c(=O)n(C)c(=O)n3C)c1`: the B-score is 7.45 (active).
`CCOc1ccc(NC(=O)Nc2cc(C)on2)cc1`: the B-score is -2.11.
On to `COc1ccc(NC(=O)C2CCCN(S(=O)(=O)c3cccc4cccnc34)C2)cc1OC` (configuration not stated), for which the B-score is 4.34 (active).
In the case of `COC(=O)c1cn(CC(=O)NCc2cccs2)c2ccccc12`, the B-score is -0.913.
As to `COCCn1c(-c2ccc(OC)c(OC)c2)nc2ccccc21`, the B-score is 0.157.
Turning to `COC(=O)c1ccc(CSc2nc3ccccc3c(=O)n2-c2cccc(OC)c2)o1`, the B-score was 3.63 (active).
In the case of `COc1cccc(N2C(=O)C3CCCN3C2c2ccc(F)cc2)c1` (configuration not stated), the B-score was -0.0377.
In the case of `CCOc1cccc(=O)c2c(C)n(CC3CCCO3)c(C)c12` (configuration not stated), the B-score is -0.504.
In the case of `COc1ccccc1N1CCN(C(=O)c2cc(-c3ccc(Br)cc3)on2)CC1`, the B-score is -0.734.
`Oc1c(C(c2ccco2)N2CCC3(CC2)OCCO3)sc2ncnn12` (configuration not stated): the B-score was -0.563.
With `COc1ccccc1NC(=O)CSc1nnc(Cc2cccn2C)n1-c1ccc(F)cc1`, the B-score was -0.202.
As for `O=C(c1ccccc1)N1CCN(C(=O)N2CCCCC2)CC1`, the B-score is -0.157.
Consider `COc1ccc(NC(=O)C2CCCN(S(=O)(=O)c3cccc4cccnc34)C2)cc1` (configuration not stated), for which the B-score was 0.324.
For the molecule `Cc1nc2ccccc2c2oc(C(=O)NCCCN3CCC(C)CC3)cc12`, the B-score is 0.3.
With `CCOc1ccc(Nc2oc(Cc3ccccc3)nc2C#N)cc1`, the B-score was 0.194.
For `Cc1cccn2c(=O)c3cc(C#N)c(=NC(=O)c4cccnc4)n(CC4CCCO4)c3nc12` (configuration not stated), the B-score is 37.8 (active).
Regarding `Cc1ccccc1Nc1nnc(C)c(=O)[nH]1`, the B-score was -0.209.
`Cn1c(C(=O)NCCc2ccsc2)cc2c(=O)n(C)c3ccccc3c21`: the B-score is 3.97 (active).
As for `Fc1ccc2[nH]c3c(N4CCN(Cc5ccc6c(c5)OCO6)CC4)ncnc3c2c1`, the figure is 6.32; as for `O=C(COc1ccccc1)NCc1ccc2c(c1)OCO2`, 0.038.
Under `CC1=NCCN1S(=O)(=O)c1ccc(Br)c(C)c1` stands 0.66; under `c1ccc2c(c1)OCC(CNc1ncnc3nc[nH]c13)O2` (configuration not stated), 104 (active); under `CCC(Oc1ccccc1)C(=O)NCc1cccnc1` (configuration not stated), -0.899.
Consider `CCOC(=O)c1c(C)[nH]c(C(=O)NCc2ccccc2OC)c1C`, for which the B-score was 0.0421.
On to `c1ccc(Cc2nn3c(Cn4cnc5ccccc54)nnc3s2)cc1`, for which the B-score was 0.391.
`CCN(CC)c1ccc2oc(=O)c(C)nc2c1`: the B-score was 19.1 (active).
In the case of `CC(C)OCCCNc1ncnc2c1[nH]c1ccc(F)cc12`, the B-score was 16.6 (active).
Take `COc1ccc(C(=O)CSc2nccc(=O)[nH]2)cc1`: the B-score is 1.27.
Turning to `CCC(C)(C)NC(=O)C(c1cccn1C)N(Cc1ccc(C)cc1)C(=O)Cn1nnc2ccccc21` (configuration not stated), the B-score was -0.864.
Consider `COc1ccc(CCn2c(-c3ccco3)nc3nc4ccccc4nc32)cc1OC`, for which the B-score is 5.87 (active).
With `N#CCCN1CCN(S(=O)(=O)c2ccc(S(=O)(=O)N3CCCC3)cc2)CC1`, the B-score is 0.0676.
For `Cn1c(C(=O)NCCCN2CCN(c3cccc(Cl)c3)CC2)cc2c(=O)n(C)c3ccccc3c21`, the B-score is -1.68.
On to `O=C(OCC(=O)c1cccs1)C1=COCCO1`, for which the B-score is -0.115.
As for `COc1ccc(Nc2oc(-c3ccccc3Cl)nc2C#N)cc1`, the figure is 37.2 (active).
On to `CC(C)(C)n1nnnc1C(c1cccs1)N(Cc1cccnc1)CC1CCCO1` (configuration not stated), for which the B-score was 0.0241.
For the molecule `O=C(Cn1cc(C(=O)c2cccs2)c2ccccc21)NCc1cccs1`, the B-score is 5.61 (active).
Turning to `CCOC(=O)C1CCN(C(=O)Nc2ccc(Cl)cc2)CC1`, the B-score is 0.00389.
In the case of `Cc1onc(-c2ccccc2Cl)c1C(=O)NCCn1ccc2ccccc21`, the B-score is -0.0968.
Turning to `CCOc1ccc2cc(C#N)c(SCC(=O)OC)nc2c1`, the B-score was -0.798.
Turning to `Cc1nc2c(c(=O)n1Cc1ccco1)c1nc3ccccc3nc1n2Cc1ccccc1`, the B-score is -1.33.
Under `O=C(CCC(=O)OCC(F)(F)C(F)F)NCc1ccccc1` stands -1.45; under `Cc1ccc(C(=O)COc2cccc(NC(=O)c3ccco3)c2)cc1`, 1.03 (active).
As for `O=C(c1cccs1)N1CCN(Cc2ccc3c(c2)OCO3)CC1`, the B-score is 0.609.
For the molecule `O=C(c1ccco1)N1CCN(C(=O)C2CC(c3ccc(Cl)c(Cl)c3)=NO2)CC1` (configuration not stated), the B-score is -0.464.
As for `Cc1ccc(S(=O)(=O)NCc2csc(C)n2)c(C)c1`, the figure is -0.841.
On to `FC(F)(F)COc1nc(N2CCCCC2)nc(N2CCNCC2)n1`, for which the B-score is 6.73 (active).
As for `N#Cc1c(NC(=O)CCCN2C(=O)c3ccccc3C2=O)oc(-c2ccccc2)c1-c1ccccc1`, the figure is -0.449.
As for `CC(=O)Nc1ccc(S(=O)(=O)NCCc2ccccc2)cc1`, the figure is -0.0675; as for `CN1CCN(S(=O)(=O)c2ccc3[nH]cc(C(=O)O)c(=O)c3c2)CC1`, 0.537.
`CC(C)(C)Nc1c(N)c(=O)oc2ccccc12`: the B-score is 0.371.
As to `CCN1C(=O)CS/C1=N\c1nccs1`, the B-score was 0.514.
On to `COc1ccc(NS(=O)(=O)c2ccc(NC(C)=O)cc2)cc1OC`, for which the B-score is 0.127.
Under `CCOc1nc(-c2ccc(OC)cc2)ccc1-c1noc(-c2cc(OC)c(OC)c(OC)c2)n1` stands 9.6 (active); under `CCOC(=O)c1sc(NC(=O)C(CC)Sc2nccn2C)nc1C` (configuration not stated), 0.459; under `O=C(CN1CCN(c2nc(-c3ccccc3)cs2)CC1)NCc1ccc2c(c1)OCO2`, -0.269.
As to `CCOC(=O)c1cc(-c2ccc(Cl)s2)nc2c1c(C)nn2C`, the B-score was 0.0112.
Turning to `CCCN(CCC)CCNC(=O)c1cc2c(C)nc3ccccc3c2o1`, the B-score is -0.845.
Consider `CCN(CC)CCN1C(=O)C(=O)/C(=C(/O)c2ccc(OC)c(OC)c2)C1c1ccccn1` (configuration not stated), for which the B-score is -0.817.
With `CCOC(=O)N1CCN(Cc2oc(CO)cc(=O)c2O)CC1`, the B-score was 0.262.
As to `c1cnn(-c2cc(N3CCOCC3)ncn2)c1`, the B-score is -2.54 (active).
On to `O=C1CC(c2ccccc2)CC(O)=C1C=NCCN1CCOCC1` (configuration not stated), for which the B-score was -1.61.
For the molecule `Cc1ccc(-c2noc(CN3CCN(Cc4ccccc4)CC3)n2)cc1`, the B-score was -0.531.
In the case of `CC(C[N+](C)(C)C)OC(N)=O` (configuration not stated), the B-score was 67.7 (active).
As for `CC(C)C1Cc2c(sc3c2c(=O)n(-c2ccccc2)c2nncn32)CO1` (configuration not stated), the figure is -0.132; as for `CC(=O)OC(C)C[N+](C)(C)C` (configuration not stated), 53.8 (active); as for `O=C(Nc1cc(N2CCOCC2)ncn1)NC1(C(F)(F)F)Oc2ccc(Cl)cc2O1` (configuration not stated), 0.249.
As for `O=C(Nc1ccccc1N1CCN(C(=O)c2ccccc2)CC1)c1ccc2c(c1)OCO2`, the figure is 2.96 (active); as for `COc1ccc(-c2csc(N3CCN(Cc4ccc5c(c4)OCO5)CC3)n2)cc1`, -0.173.
For the molecule `O=C(Nc1ccon1)c1cccc(Cl)c1`, the B-score is -0.792.
For the molecule `O=C(CNS(=O)(=O)c1ccc(Br)s1)NCc1ccc2c(c1)OCO2`, the B-score is -0.057.
`Cc1nc(CNS(=O)(=O)c2ccc(Oc3ccccc3)cc2)cs1`: the B-score was 3.97 (active).
As for `OCc1nc(CO)n(Cc2ccccc2)n1`, the figure is -0.345; as for `CC(=O)c1ccc(-n2nnnc2SCC(=O)N2CCN(C(=O)c3ccco3)CC2)cc1`, 0.19.
For the molecule `COc1ccc(N2CCN(CCNC(=O)CCN3C(=O)COc4ccccc43)CC2)cc1`, the B-score was 0.72.
Turning to `Cc1noc(C)c1CSc1nc2cc(S(=O)(=O)N3CCOCC3)ccc2o1`, the B-score is -0.0272.
As for `COc1ccccc1NC(=O)C1=C(C)NC2=C(C(=O)CCC2)C1c1ccc(C)o1` (configuration not stated), the B-score is -0.692.
For the molecule `CCc1nc(Nc2ccc3nccnc3c2)c2oc3ccccc3c2n1`, the B-score is 3.77 (active).
Turning to `CCCC(=O)NC(C)C(c1cccs1)N1CCN(c2ccccc2)CC1` (configuration not stated), the B-score is -0.223.
For `O=C(CC(Cc1ccccc1)C(=O)O)NCCc1ccc2c(c1)OCO2` (configuration not stated), the B-score was -0.0151.
`N/C(=N\c1nc2ccccc2o1)NC(=O)C(Cc1ccccc1)N1C(=O)c2ccccc2C1=O` (configuration not stated): the B-score was 2.31.

Values taken from PubChem BioAssay AID626 (Vanderbilt High Throughput Screening Facility, 2007).
